For this assay, the system named is VDR:RXRa (NR concentration 270 nM, RXRa partner concentration 90 nM). Briefly: PBM binding z-score (relative to random genomic background probes); higher = stronger binding; sequences stand for … in GC…GCGATTGACAGCGTAGAATGAAGG
The method, then:
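Protein-binding microarray (Agilent 4x180K custom design, double-stranded 60-nt probes: 5' GC cap, 34-nt variable region, 24-nt constant primer region; full probe sequence given). Purified or IVT nuclear receptor:RXRα heterodimers (3:1 NR:RXRα, mostly 270:90 nM) or homodimers were incubated for 1 h in PBS with 2% milk and no ligand, then detected with Alexa488 antibodies. Fluorescence from o1-orientation probes (~5 replicates averaged) was converted to z-scores against 500 random hg19 background probes. Variable regions are seed direct-repeat (DR0–DR5) sites, all their single-nucleotide variants and half-site ablations.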
In turn, TCATATAGTTAAACAGGTGAAAGTCCGTAAGTTA displayed a PBM binding z-score of 1.21.

As to CCGACTGGGGCAAGGTTAGCATAACGCACAGCCA, the PBM binding z-score is -0.429. TCGAGTAGGTTACCAATGGGGCGTTCAGCTTTCT returned a PBM binding z-score of -0.111. In the case of ACTTACGGGTCAACGAGGTTTTAGCACGCGTATA, the PBM binding z-score was found to be 6.69. Turning to GCAGACACGTGAAACGCAGGTAACTCAGGGTGGC, the PBM binding z-score is -0.854. Regarding AGAATGAGGTTACCAAAGATCAGGGATACGCTTG, the PBM binding z-score worked out at 1.39. In turn, GTACCAAGGTGAATAGGTCGTTGAAGAGTAGGCG returned a PBM binding z-score of 1.01. CAAACTAGGTCAAGAGGTCAGAGTCCGCTTCCCG displayed a PBM binding z-score of 4.89. As for TCTAGCATGCCAGAGGGTCACTCAAGAGGTACGG, the figure is 1.46.

TCTAATAGTTGATTAGGGCAACCGAAACAGCGGA showed a PBM binding z-score of 0.582. The sequence CAAACTAGGTCAAGAGGTCAAAGCCCGCTTCCCG gave a PBM binding z-score of 5.9. TTACCAAGGTGAGCTGAGGCCGTTGATCCAACTC registered a PBM binding z-score of 0.537. In the case of TAGGCTAGGTCATTCAGGGGCCAGTATAGAAAGC it was 3.24. Consider TCATATAGGTAAACCGGTGAAAGTCCGTAAGTTA, for which the PBM binding z-score worked out at 0.87. In turn, ATCTCTAGGTAACCAAGTCCAGTGAATGCCGAAC had a PBM binding z-score of 0.999. TCTATTAGTTGATTAGGGCAACAGAAACAGCGGA came in with a PBM binding z-score of 0.574. As for AGTCAAAGTTCATGTAGGTAACGTAAGATATGCT, the figure is 4.84; as for GGAACGAGGGCAAGTTCATAGCAGAGTTTGATGG, 3.9. Consider CCGACTGGCGCAAAGGTTACCATACTCAGTACGA, for which the PBM binding z-score is 0.854. TCTTGTAGATCAATAGAGGTTAAGAATGTGCGCT: the PBM binding z-score was determined as 1.27. For the sequence GTACGAAGGTGAATAGGTCGTTGATGAGTAGGCG, the PBM binding z-score amounted to 0.73. In the case of TCATATAGGTAACAGGTGAAAGTCGGTGTGGTAA it was 0.96.

Take GCTGCTAGGTCAACTGATGGTCAGCCAAAGCTCG: the PBM binding z-score was determined as 1.58. In turn, CCGACTGTGGCAAAGGTTACCATACTCAGTACGA gave a PBM binding z-score of 1.03. As for TCGAGTAGGTTAGGGGCATTCGGAATGGCGTCGA, the figure is 0.55; as for CTCGAAAGGTCGGATGAGGTGAGTATACGGATAA, 2.74; as for TCTGCTAGGTCACTTGGTCAGCTAACGAGCTGCC, 1.3.

Regarding ATCGAAAGGTCCTGAGGTGAGTATACAGAAAGGC, the PBM binding z-score amounted to 0.189.

In the case of TGAATGAGGTTATACGATCAGGGAACGTTGCAAA, the PBM binding z-score came out at 0.918. Take ATCTATAGGTAAAGATAGTTCAGTGAATGCAAAT: the PBM binding z-score stood at 1.

TGAATGAGGTTAAAGATCAAGGAACGTGGCGTCG had a PBM binding z-score of 2.09. As for GCTGCTAGGTCAGGTAGGTCAGCTAACGGGTACG, the figure is 3.35. CGTCCAAGGTCATAGGAGGTCAGTGACGACAGAT yielded a PBM binding z-score of 6.55.

Consider ATCTCTAGGTAACAAGTGCAGTGAAAGAGAGGAC, for which the PBM binding z-score was determined as 0.287. Regarding GCATATAGGTAAAACAAGGTGAAAGTCCGATTGT, the PBM binding z-score was 0.401. GCGACTGGGGCATCAGCAGGTTACCATCACTTAA displayed a PBM binding z-score of -0.265. TAGTCTAGGTCAGATCGGGCCAGTATACGCTATA displayed a PBM binding z-score of 0.995.

Turning to CCTACTGGGCCAAGGACATTGATCAGTCAAAGCA, the PBM binding z-score is -0.496. As for CCTTACGGGTCAAGGTTATAGTACGGGTGGTACG, the figure is 3.62; as for CATACAGGGTCAGCTAGGCCAGACTAGGGACGGC, 3.86.

(Values after the supplement of paper PMC6555819.)
